High-throughput results deposited in PubChem by National Center for Advancing Translational Sciences (NCATS).
PLK1 PBD inh = PLK1 (human) polo-box domain binding inhibition | AID 720504 | Potency, µM, for inactives: max response, negative = inhibition, actives largely listed as inhibitors | 360,000 tested, 2.8% active | Plk1 PBD binding of FITC phosphopeptide, fluorescence polarization | P53350; further: series mostly up to about 57 µM; on the % scale 0 is the no-effect control and ±100 the full control effect; nearly all actives have a fitted effect of over 65% in size
G9a block = G9a (human) methyltransferase inhibition; 350,000 tested, 8.8% active; Potency, µM (doses to about 102 µM), without a hit: at the highest dose activity, negative = inhibition, actives largely listed as inhibitors; G9a H3K9 monomethylation, AlphaScreen, 2 h; further: on the % scale 0 is the no-effect control and ±100 the full control effect; nearly all actives have a fitted effect of over 75% in size
Target sequence (Q96KQ7 913-1193 limits assumed): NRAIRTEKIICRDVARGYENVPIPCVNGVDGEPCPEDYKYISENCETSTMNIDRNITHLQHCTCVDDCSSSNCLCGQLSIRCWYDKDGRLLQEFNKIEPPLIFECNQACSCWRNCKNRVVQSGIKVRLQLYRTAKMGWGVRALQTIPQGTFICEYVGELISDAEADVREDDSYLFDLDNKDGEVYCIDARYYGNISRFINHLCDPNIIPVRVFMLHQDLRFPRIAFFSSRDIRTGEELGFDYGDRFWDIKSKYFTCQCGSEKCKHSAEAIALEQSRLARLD
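G9a (20 nM) preincubated 15 min RT with compounds, then 500 nM biotinylated H3K9 peptide and 20 uM SAM added; 2 h RT reaction. Monomethyl-H3K9 product detected by AlphaScreen with anti-H3K9me1 antibody, streptavidin donor and anti-rabbit IgG acceptor beads.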
HP1b chromo inh = inhibitors of HP1-beta chromodomain binding to methylated histone tails. P83916. AlphaScreen HP1-beta / biotin-H3K9me3 peptide binding. Potency, µM (series often up to 114 µM), for inactives: top-dose activity change, negative = inhibition, most hits filed as inhibitors. 390,000 tested, 0.56% active. AID 540317; further: nearly all actives have a fitted effect of over 70% in size
Target sequence (P83916 whole entry, looked up): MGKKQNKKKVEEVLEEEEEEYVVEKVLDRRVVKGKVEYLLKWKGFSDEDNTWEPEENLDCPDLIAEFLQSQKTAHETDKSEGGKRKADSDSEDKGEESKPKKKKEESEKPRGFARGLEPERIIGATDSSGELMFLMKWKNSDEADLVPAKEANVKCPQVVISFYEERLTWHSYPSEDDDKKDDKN
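AlphaScreen: HP1-beta (50 nM) preformed 30 min with biotin-H3(1-18)K9me3 peptide (50 nM) in PBS pH 7.4, 0.01% Tween-20. Compound added for 30 min at RT, then streptavidin donor/nickel chelate acceptor beads (10 ug/mL) for 30 min.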
JMJD2A Tudor inh = blocks the human JMJD2A Tudor domain. O75164. 390,000 tested, 4.4% active. Potency, µM (top dose mostly 114 µM), for inactives: at the highest dose activity change, negative = inhibition, actives largely listed as inhibitors. AlphaScreen JMJD2A-Tudor / H3K4me3 peptide binding; further: on the % scale 0 is the no-effect control and ±100 the full control effect; nearly all actives have a fitted effect of over 50% in size
BAZ2B inh = inhibitors of human BAZ2B bromodomain | Q9UIF8 | AlphaScreen BAZ2B-H3K14Ac peptide displacement | Potency, µM (doses to about 114 µM), for inactives: at the top dose activity change, negative = inhibition, most hits filed as inhibitors | 360,000 tested, 4.4% active | AID 504333; further: on the % scale 0 is the no-effect control and ±100 the full control effect; nearly all actives have a fitted effect of over 60% in size
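AlphaScreen luminescence quantifies BAZ2B engagement of H3K14Ac peptide; the protein and biotinylated peptide are both at 50 nM final, buffer PBS pH 7.4 with 0.01% Tween-20, all steps at room temperature.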
Sfp PPTase inh = blocks B. subtilis Sfp PPTase activity. Q9F4F7. Biochemical Sfp PPTase activity, qHTS. Potency, µM, for the others: largest response in the series, negative = inhibition, actives largely listed as inhibitors. 310,000 tested, 3.5% active;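 further: the enzyme is Sfp with the accession as filed and its product quenches rhodamine fluorescence; 0% = enzyme reaction without inhibitor and -100% = no enzyme wells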
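Sfp 15 nM + cpd, 15 min RT; start w/ rhodamine-CoA 5 uM, BHQ-2-YbbR 12.5 uM (final); 50 mM Hepes pH 7.6, 10 mM MgCl2, 0.01% NP-40, 0.01% BSA; read 525/598 nm at 0 and 30 min.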
Starred values were filed as active, the others as inactive; ? = inconclusive; / = no result given; ! = a repeat was not active; [ ] = another dose, or the depositor's remark. Shown are actives, neighbours in structure and some others; about 12% of the full set was active somewhere. The call rests on the fitted dose curve; in most records, active means well fitted curve in the direction sought with a large enough effect; inconclusive means small, poorly fitted or top-dose-only effect, or another doubt; inactive means no such curve, though single readings can be large; an effect the other way counts as inactive or inconclusive. Potency means the concentration at half of the fitted maximal effect.

SMILES	PLK1 PBD inh	G9a block	HP1b chromo inh	JMJD2A Tudor inh	BAZ2B inh	Sfp PPTase inh
O=C(Nc1ccccc1[N+](=O)[O-])c1nc[nH]c1C(=O)NCCO	1%	14µM*	34%	?	56µM*	3%
CC(=O)c1ccc2c(c1)C1C=CCC1C(c1ccc(S(=O)(=O)N3CCOCC3)cc1)N2 (configuration not stated)	-10%	?	6%	-32%	?	-28%
CC(C)Cc1nnc(NS(=O)(=O)c2ccc([N+](=O)[O-])cc2)s1	-18%	3%[0.501 µM]	61%	-12%	?	?
CC(C)(C)NC(=S)NC(=O)C12CC3CCC(CC(C3)C1)C2	-3%	-9%[59 µM]	-15%	89µM*	-38%	11%
COc1cc2c(cc1NCc1ccc3c(c1)OCO3)oc1ccccc12	3%	?	?	?	32µM*	?
COc1ccccc1Nc1nc(NCCO)c2ccccc2n1	/	-37%	/	/	-4%	-2%
Cc1ccc(C2CN(CCC(N)=O)C(=O)CO2)cc1 (configuration not stated)	-3%	8%[2.33 µM]	27%	-22%	-5%	/
Cc1ccc(Cl)cc1NC(=O)Nc1cccs1	-9%	?	25%	-17%	-8%	50µM*
Cc1ccc(-c2cc(-c3ccc(Cl)cc3)c(C#N)c(N)n2)o1	21µM*	5.6µM*	-6%	79µM*	56µM*	8.9µM*
Cc1ccc(-c2csc(/C(C#N)=C(\O)CCl)n2)cc1	?	35µM*	-2%	?	-29%	4%
COC(=O)c1ccc(NS(=O)(=O)c2ccc(S(=O)(=O)N3CCOCC3)cc2)cc1	0%	/	13%	-13%	/	/
COc1ccccc1CNC(=O)c1ccc(-c2ccccc2)cc1	-6%	45µM*	33%	-6%	-5%	?
CC1=NN(c2ccc(F)cc2)C(=O)C1C(c1cccc(O)c1)c1c(C)[nH]n(-c2ccc(F)cc2)c1=O (configuration not stated)	5.3µM*	?	-38%	23%[11.4 µM]	-32%[57.1 µM]	-25%
Cc1nn(CCc2n[nH]c(=S)n2C2CCCCC2)c(C)c1Br	-5%	2.5µM*	35%	79µM*	-7%[57.1 µM]	-13%
CCCN1C(=O)/C(=c2\sc3nc(=O)c(Cc4ccc(C)cc4)nn3c2=O)c2ccccc21	30µM*	/	?	?	?	20µM*
COc1ccc(NC(=O)CCCNC(=O)c2ccc(Cl)cc2)cc1S(=O)(=O)N1CCOCC1	-9%	/	21%	-13%	/	/
O=C(c1ccc(NS(=O)(=O)c2ccc(Cl)c(Cl)c2)cc1)N1CCOCC1	-16%	-45%	59%	-1%	9%	/
O=C(O)CNCC1COc2ccccc2O1 (configuration not stated)	-1%	18µM*	11%	4µM*	?	-14%
CC(NC(=O)c1ccccc1NC(=O)c1nsc2ccccc12)c1ccccc1 (configuration not stated)	/	-5%[59 µM]	4%[57 µM]	-2%	-3%	/
N/C(=N\OC(=O)Cc1ccccc1[N+](=O)[O-])c1ccccn1	-7%	?	12%	?	56µM*	-30%
COc1cccc(CNC(=O)C2CCN(S(=O)(=O)c3c(C)noc3/C=C/c3cccs3)CC2)c1	/	10%[59 µM]	22%	-14%	/	/
Cc1ccc(CC(=O)N(C)CC(=O)Nc2ccc(N3CCOCC3)cc2)cc1C	-9%	14µM*	23%	-15%	-29%	/
CCCCC1C(=O)N(c2ccccc2)N(c2ccccc2)C1=O	-20%	10µM*!	52%	-15%	-37%	?
CCn1c(=O)cc(SCC(=O)N2CCN(c3cc(C)ccc3C)CC2)c2ccccc21	/	?	9%	-34%	-29%	/
O=C(Nc1ccc(Cl)c(Cl)c1)c1ccccc1	2%	-7%[2.33 µM]	61%	18%	11%	/
